We go through nine compounds from PubChem BioAssay (NCI).

Where “and” joins values, the source holds several entries; their conditions need not be identical. Equal entries are not always repeated. The panel holds about 79,000 compounds, 15% with a hit somewhere; the sample as a whole holds those more often. Values without a mark were called inactive. Calls of active or inactive are those of the source. No stated cut-off is given here; in the data, active means growth inhibition above about 70%; inactive means the rest.

Assay [1] can be described thus: NCI Yeast Anticancer Drug Screen. Data for the rad50 strain (AID 155).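 Further: 0% = growth of vehicle-only cultures of the same strain.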 The conditions noted are these: S. cerevisiae rad50 strain growth inhibition, active compounds read high. The gist of the method: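 Genetically altered yeast (DNA repair pathway); compound treatment; growth inhibition vs vehicle ctrl.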
A short description of assay [2]: NCI Yeast Anticancer Drug Screen. Data for the mec2-1 strain (AID 157). The conditions noted are these: S. cerevisiae mec2-1 strain, active compounds read high. The gist of the method: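 Test agents were screened against the mec2-1 yeast strain, with defined DNA repair or cell cycle alteration. Growth was scored as inhibition against vehicle-only controls.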
Assay [3] can be described thus: NCI Yeast Anticancer Drug Screen. Data for the sgs1 mgt1 strain (AID 161).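 Further: 0% = growth of cultures given vehicle only.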 The conditions noted are these: S. cerevisiae sgs1 mgt1 strain, active compounds read high. In short, it runs like this:
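Mutant yeast exposed to compound; growth scored against vehicle-only wells.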

Assay [4] in a line: NCI Yeast Anticancer Drug Screen. Data for the cln2 rad14 strain (AID 165).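 Further: 0% = growth equal to vehicle treated cultures.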 The conditions noted are these: S. cerevisiae cln2 rad14 strain, active compounds read high. The gist of the method: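 Growth of compound-exposed yeast (cln2 rad14 genotype) measured and expressed as inhibition relative to vehicle.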
A short description of assay [5]: NCI Yeast Anticancer Drug Screen. Data for the bub3 strain (AID 167). The conditions noted are these: S. cerevisiae bub3 mutant strain, active compounds read high. The gist of the method:
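Yeast carrying a defined mutation is treated with each compound, and growth is compared with that of vehicle-exposed cells to give inhibition.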

A short description of assay [6]: NCI Yeast Anticancer Drug Screen. Data for the mlh1 rad18 strain (AID 175). The conditions noted are these: S. cerevisiae mlh1 rad18 strain growth inhibition, active compounds read high. The gist of the method: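 In this whole-cell yeast screen, a strain with altered DNA damage repair is challenged with compound, and its growth is measured against matched vehicle-treated controls.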

The mark [7] stands for this setting: at 5.0 µM (retest, dose inferred, filed as 0.5).
The mark [8] stands for this setting: at 50.0 µM (retest, dose inferred, filed as 5.0).

Regarding `O=[N+]([O-])C(Br)CO` (configuration not stated), the growth inhibition in assay [1] (setting [7]) was 2%; in assay [1] (setting [8]), 91% (active); in assay [1] (at 50.0 µM) it was 76% (active); in assay [2] (setting [7]), 2%; in assay [2] (setting [8]) it was 99% (active); in assay [2] (at 50.0 µM), 89% (active). Further, the growth inhibition was 3% in assay [3] (setting [7]); 94% (active) in assay [3] (setting [8]); 79% (active) in assay [3] (at 50.0 µM); 9% in assay [4] (setting [7]); 95% (active) in assay [4] (setting [8]); 84.8% (active) in assay [4] (at 50.0 µM). Further, the growth inhibition in assay [5] (setting [7]) is 7%; in assay [5] (setting [8]) it was 99% (active); in assay [5] (at 50.0 µM), 94% (active); in assay [6] (setting [7]), 4%; in assay [6] (setting [8]), 97% (active); in assay [6] (at 50.0 µM) it was 88.1% (active).
As for `O=[As]c1ccc(Cl)cc1Cl` (configuration not stated), the growth inhibition in assay [1] (setting [7]) is 100% (active); in assay [1] (setting [8]) it was 99% (active); in assay [1] (at 50.0 µM), 99.7% (active); in assay [2] (setting [7]), 100% (active); in assay [2] (setting [8]) it was 100% (active); in assay [2] (at 50.0 µM), 99.7% (active). Further, the growth inhibition in assay [3] (setting [7]) is 99% (active); in assay [3] (setting [8]), 100% (active); in assay [3] (at 50.0 µM), 99.7% (active); in assay [4] (setting [7]), 100% (active); in assay [4] (setting [8]) it was 99% (active); in assay [4] (at 50.0 µM), 99.3% (active). Also, the growth inhibition was 99% (active) in assay [5] (setting [7]); 100% (active) in assay [5] (setting [8]); 99.2% (active) in assay [5] (at 50.0 µM); 100% (active) in assay [6] (setting [7]); 99% (active) in assay [6] (setting [8]); 99.3% (active) in assay [6] (at 50.0 µM).
With `O=[N+]([O-])c1cc(S(=O)(=O)F)ccc1S`, the growth inhibition in assay [1] (setting [7]) was -76%; in assay [1] (setting [8]), 89% (active); in assay [1] (at 50.0 µM) it was 91.2% (active); in assay [2] (setting [7]), -32%; in assay [2] (setting [8]) it was 93% (active); in assay [2] (at 50.0 µM), 77.5% (active). The growth inhibition was -34% in assay [3] (setting [7]); 88% (active) in assay [3] (setting [8]); 88.9% (active) in assay [3] (at 50.0 µM); -40% in assay [4] (setting [7]); 90% (active) in assay [4] (setting [8]); 86.7% (active) in assay [4] (at 50.0 µM). Further, the growth inhibition was -59% in assay [5] (setting [7]); 90% (active) in assay [5] (setting [8]); 91.8% (active) in assay [5] (at 50.0 µM); -103% in assay [6] (setting [7]); 92% (active) in assay [6] (setting [8]); 95.8% (active) in assay [6] (at 50.0 µM).
Regarding `CC1=CC2OC3CC4OC(=O)/C=C/C=C/C(=O)OCCC(C)C(O)C(=O)OCC2(CC1O)C4(C)C31CO1` (configuration not stated), the growth inhibition in assay [1] (setting [7]) is 96% (active); in assay [1] (setting [8]), 98% (active); in assay [1] (at 50.0 µM), 92.3% (active); in assay [2] (setting [7]), 96% (active); in assay [2] (setting [8]) it was 98% (active); in assay [2] (at 50.0 µM), 93.1% (active). The growth inhibition is 98% (active) in assay [3] (setting [7]); 99% (active) in assay [3] (setting [8]); 93.2% (active) in assay [3] (at 50.0 µM); 97% (active) in assay [4] (setting [7]); 98% (active) in assay [4] (setting [8]); 91.7% (active) in assay [4] (at 50.0 µM). Also, the growth inhibition is 96% (active) in assay [5] (setting [7]); 98% (active) in assay [5] (setting [8]); 91.7% (active) in assay [5] (at 50.0 µM); 96% (active) in assay [6] (setting [7]); 97% (active) in assay [6] (setting [8]); 91.5% (active) in assay [6] (at 50.0 µM).
On to `c1ccc2c(c1)c1cccc3c4c5ccccc5c5cccc(c2c13)c54`, for which the growth inhibition was -1% in assay [1] (setting [7]); -1% in assay [1] (setting [8]); 1.9% in assay [1] (at 50.0 µM); -2% in assay [2] (setting [7]); 0% in assay [2] (setting [8]); 15.7% in assay [2] (at 50.0 µM). Besides, the growth inhibition in assay [3] (setting [7]) was -2%; in assay [3] (setting [8]), -1%; in assay [3] (at 50.0 µM), 11.4%; in assay [4] (setting [7]), 1%; in assay [4] (setting [8]) it was -5%; in assay [4] (at 50.0 µM), 78.1% (active). Moreover, the growth inhibition in assay [5] (setting [7]) was 0%; in assay [5] (setting [8]), 1%; in assay [5] (at 50.0 µM) it was -1.25%; in assay [6] (setting [7]), -3%; in assay [6] (setting [8]), -2%; in assay [6] (at 50.0 µM), 14.6%.
As to `O=C1C(Cl)=C(Cl)C(=O)N1c1ccc(F)cc1`, the growth inhibition in assay [1] (setting [7]) was 53%; in assay [1] (setting [8]), 99% (active); in assay [1] (at 50.0 µM) it was 52%; in assay [2] (setting [7]), 42%; in assay [2] (setting [8]) it was 100% (active); in assay [2] (at 50.0 µM), 28.8%. For the same compound, the growth inhibition in assay [3] (setting [7]) was 28%; in assay [3] (setting [8]), 100% (active); in assay [3] (at 50.0 µM), 88.3% (active); in assay [4] (setting [7]), 24%; in assay [4] (setting [8]), 99% (active); in assay [4] (at 50.0 µM) it was 89.2% (active). Moreover, the growth inhibition in assay [5] (setting [7]) was 35%; in assay [5] (setting [8]) it was 99% (active); in assay [5] (at 50.0 µM), 90.8% (active); in assay [6] (setting [7]) it was 45%; in assay [6] (setting [8]), 100% (active); in assay [6] (at 50.0 µM) it was 48.1%.
As for `CCC(C)(C)c1ccc(O)cc1`, the growth inhibition in assay [1] (setting [7]) is -1%; in assay [1] (setting [8]) it was 16%; in assay [1] (at 50.0 µM) it was -19.3% and 59.8%; in assay [2] (setting [7]) it was -3%; in assay [2] (setting [8]), 0%; in assay [2] (at 50.0 µM), -17.4% and 40.9%. In addition, the growth inhibition in assay [3] (setting [7]) was -10%; in assay [3] (setting [8]), 5%; in assay [3] (at 50.0 µM), -10.9% and 63%; in assay [4] (setting [7]), 1%; in assay [4] (setting [8]) it was -4%; in assay [4] (at 50.0 µM) it was -15.2% and -13.6%. Besides, the growth inhibition was 2% in assay [5] (setting [7]); 7% in assay [5] (setting [8]); -28.6% and 38.3% in assay [5] (at 50.0 µM); -2% in assay [6] (setting [7]); 11% in assay [6] (setting [8]); -17.7% and 64.5% in assay [6] (at 50.0 µM).
For `CC#C[P+](c1ccccc1)(c1ccccc1)c1ccccc1`, the growth inhibition is 98% (active) in assay [1] (setting [7]); 98% (active) in assay [1] (setting [8]); 91.2% (active) in assay [1] (at 50.0 µM); 87% (active) in assay [2] (setting [7]); 87% (active) in assay [2] (setting [8]); 92.9% (active) in assay [2] (at 50.0 µM). The growth inhibition in assay [3] (setting [7]) is 90% (active); in assay [3] (setting [8]), 90% (active); in assay [3] (at 50.0 µM), 92.8% (active); in assay [4] (setting [7]), 91% (active); in assay [4] (setting [8]), 91% (active); in assay [4] (at 50.0 µM), 90.8% (active). For the same compound, the growth inhibition in assay [5] (setting [7]) was 86% (active); in assay [5] (setting [8]) it was 86% (active); in assay [5] (at 50.0 µM), 90.2% (active); in assay [6] (setting [7]), 95% (active); in assay [6] (setting [8]) it was 95% (active); in assay [6] (at 50.0 µM), 88.8% (active).
As to `COC(=O)CC1(C(=O)O)CC2(Cl)C(Cl)=C(Cl)C1(Cl)C2(Cl)Cl` (configuration not stated), the growth inhibition in assay [1] (setting [7]) is 4%; in assay [1] (setting [8]), 30%; in assay [1] (at 50.0 µM) it was 65.9%; in assay [2] (setting [7]), 10%; in assay [2] (setting [8]), 52%; in assay [2] (at 50.0 µM), 47.4%. The growth inhibition in assay [3] (setting [7]) is 6%; in assay [3] (setting [8]) it was 49%; in assay [3] (at 50.0 µM), 75% (active); in assay [4] (setting [7]) it was 17%; in assay [4] (setting [8]) it was 56%; in assay [4] (at 50.0 µM), 83.5% (active). For the same compound, the growth inhibition is 1% in assay [5] (setting [7]); 41% in assay [5] (setting [8]); 36.8% in assay [5] (at 50.0 µM); 7% in assay [6] (setting [7]); 57% in assay [6] (setting [8]); 61.4% in assay [6] (at 50.0 µM).
